Results filed as inconclusive are left out. Unmarked numbers belong to inactive results. Unless noted, the call rests on the fitted dose curve; in most records, active means well fitted cell-killing curve with a large enough effect in the repeat runs; inconclusive means weak or mixed curves, or effect the other way; inactive means flat fitted curve, though single readings scatter.
experiment: qHTS assay to identify small molecule agonists of the TGF-beta/Smad signaling pathway - cell viability counter screen (AID 1346829); details: SBE-bla HEK293T viability, CellTiter-Glo luminescence, 5 h; series mostly up to 76.8 µM; activity change, negative = cytotoxicity: at the top concentration; further: top concentration of the series differs between compounds; nearly all actives have a fitted effect of over 45% in size
How it was run: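 Here the cytotoxicity of library compounds is measured in SBE-bla HEK 293T cells treated for 5 hr, using CellTiter-Glo added to wells already read for the beta-lactamase reporter.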
On the % scale 0 is the no-effect control and ±100 the full control effect.

Row | Compound | activity change, negative = cytotoxicity
1 | Cc1nc2ccccn2c(=O)c1CCN1CCC(C(=O)c2ccc(F)cc2)CC1 | 1.1% [at 35.3 µM]
2 | COc1ccc(C(=O)c2cccc(O)c2)c(OC)c1 | -1.73%
3 | O=C(CCCN1CCN(c2ccc(F)cc2)CC1)NC1c2ccccc2CSc2ccccc21 (stereo not drawn) | -3.07% [at 35.3 µM]
4 | C=CCOC(=O)/C=C\C(=O)OCC=C | 20.1%
5 | O=C(CS)OCCOC(=O)CS | -9.13%
6 | C[C@@H]1C[C@H]2[C@@H]3CCC4=CC(=O)C=C[C@]4(C)[C@@]3(F)[C@@H](O)C[C@]2(C)[C@H]1C(=O)CO | -22% [at 35.3 µM]
7 | CCCCCCCCSCCO | 0.909%
8 | C(=C\c1ccccc1)/CN1CCN(C(c2ccccc2)c2ccccc2)CC1 | -16.4% [at 35.3 µM]
9 | COCCOC(=O)C1=C(C)NC(C)=C(C(=O)OC/C=C/c2ccccc2)C1c1cccc([N+](=O)[O-])c1 (stereo not drawn) | 5.15% [at 35.3 µM]
10 | O=C(CCCCCCC(=O)Nc1ccccc1)NO | -9.02% [at 35.3 µM]
11 | CCOC(=O)N1CCC(n2c(=O)[nH]c3cc(Cl)ccc32)CC1 | 0.636% [at 35.3 µM]
12 | Nc1ccc(C(=O)OCCCOC(=O)c2ccc(N)cc2)cc1 | -5.74%
13 | CCCCCCCCCCCC(=O)[O][Sn]([CH2]CCC)([CH2]CCC)[O]C(=O)CCCCCCCCCCC | 4.58% [at 35.3 µM]
14 | C[C@]12CCC(=O)C=C1C=C[C@@H]1[C@@H]2CC[C@@]2(C)[C@H]1CC[C@@]21CCC(=O)O1 | -9.59% [at 35.3 µM]
15 | NC(=O)Nc1ccc(Cl)c(Cl)c1 | -13.6%
16 | CC(=O)Oc1ccc(C(=C2CCCCC2)c2ccc(OC(C)=O)cc2)cc1 | -5.78% [at 35.3 µM]
17 | O=C(OCCOCCO)c1ccccc1Nc1cccc(C(F)(F)F)c1 | -6.01% [at 35.3 µM]

Row | Compound | activity change, negative = cytotoxicity
18 | CCOC(=O)[C@@H](C)Oc1ccc(Oc2nc3ccc(Cl)cc3o2)cc1 | -6.54%
19 | CN(C)CCOC1=Cc2ccccc2Sc2ccc(Cl)cc21 | -16.3% [at 35.3 µM]
20 | C/C=C/C=C/CCCCCCCO | 11.3%
21 | OC(CCCN1CCCCC1)(c1ccccc1)c1ccccc1 | -8.94% [at 35.3 µM]
22 | CCCOc1ccc(S(=O)(=O)N2CCN(CC)CC2)cc1-c1nc2c(CC)n(Cc3ccccn3)nc2c(=O)[nH]1 | 23.3%
23 | CC1CC(=O)NN=C1c1ccc(NCC(C)(C)NCC(O)COc2cc(Cl)ccc2C#N)cc1 (stereo not drawn) | 14.4% [at 35.3 µM]
24 | O=C(c1ccc(O)cc1)c1ccc(Cl)cc1 | -15.7%
25 | CCOC(=N)CC(=O)OCC | -0.0013%
26 | O=C(Nc1ccc([N+](=O)[O-])cc1)Nc1ccc([N+](=O)[O-])cc1 | -14.6% [at 35.3 µM]
27 | NC(=O)N(O)[C@@H]1C=C[C@H](Oc2cccc(Oc3ccc(F)cc3)c2)C1 | 2.68%
28 | CNC(=S)NC | -16.1%
29 | COc1cc2c(N3CCN(C(=O)Nc4ccc(OC(C)C)cc4)CC3)ncnc2cc1OCCCN1CCCCC1 | 15.4% [at 35.3 µM]
30 | CCCC1C(CC)=CC(CC)=CN1c1ccccc1 (stereo not drawn) | -19.2%
31 | CCCCCCCC/C=C\CCCCCCCC(=O)OC(CO)CO | 14.9%
32 | CCc1c2c(nc3ccc(OC(=O)N4CCC(N5CCCCC5)CC4)cc13)-c1cc3c(c(=O)n1C2)COC(=O)[C@]3(O)CC | 1.76% [at 35.3 µM]
33 | CC1(C)C2=CCCC(C)(C)[C@]23CC[C@H]1C3 | 6.11%

experiment: qHTS assay to identify small molecule agonists of the TGF-beta/Smad signaling pathway (AID 1346859; active means well fitted activation curve with a large enough effect in the signal ratio in the repeat runs, not every such curve was filed as active; the % refers to the signal ratio); details: SBE-bla HEK293T, TGF-beta/Smad beta-lactamase reporter, 5 h; series mostly up to 76.8 µM; activation: at the top concentration
How it was run: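 SBE-bla HEK293T cells plated overnight, then compound exposure for 5 h at 37 C. Beta-lactamase reporter read with LiveBLAzer B/G FRET substrate after 2 h at room temperature, fluorescence at 405 nm excitation, 460/530 nm emission.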

Row | Compound | activation
34 | Cc1nc2ccccn2c(=O)c1CCN1CCC(C(=O)c2ccc(F)cc2)CC1 | -2.62% [at 35.3 µM]
35 | COc1ccc(C(=O)c2cccc(O)c2)c(OC)c1 | -2.7%
36 | O=C(CCCN1CCN(c2ccc(F)cc2)CC1)NC1c2ccccc2CSc2ccccc21 (stereo not drawn) | -6.94% [at 35.3 µM]
37 | C=CCOC(=O)/C=C\C(=O)OCC=C | -0.0972%
38 | O=C(CS)OCCOC(=O)CS | 2.47%
39 | C[C@@H]1C[C@H]2[C@@H]3CCC4=CC(=O)C=C[C@]4(C)[C@@]3(F)[C@@H](O)C[C@]2(C)[C@H]1C(=O)CO | 0.405% [at 35.3 µM]
40 | Cc1oc(C)c(C(=O)Nc2ccccc2)c1C | 0.573%
41 | CCCCCCCCSCCO | 2.12%
42 | COCc1c(C(C)C)nc(C(C)C)c(/C=C/[C@@H](O)C[C@@H](O)CC(=O)O)c1-c1ccc(F)cc1 | -8.05% [at 35.3 µM]
43 | C(=C\c1ccccc1)/CN1CCN(C(c2ccccc2)c2ccccc2)CC1 | 0.195% [at 35.3 µM]
44 | COCCOC(=O)C1=C(C)NC(C)=C(C(=O)OC/C=C/c2ccccc2)C1c1cccc([N+](=O)[O-])c1 (stereo not drawn) | -1.07% [at 35.3 µM]
45 | O=C(CCCCCCC(=O)Nc1ccccc1)NO | -8.68% [at 35.3 µM]
46 | CCOC(=O)N1CCC(n2c(=O)[nH]c3cc(Cl)ccc32)CC1 | -4.97% [at 35.3 µM]
47 | Nc1ccc(C(=O)OCCCOC(=O)c2ccc(N)cc2)cc1 | -3.64%
48 | CCCCCCCCCCCC(=O)[O][Sn]([CH2]CCC)([CH2]CCC)[O]C(=O)CCCCCCCCCCC | -4.89% [at 35.3 µM]
49 | NC(=O)Nc1ccc(Cl)c(Cl)c1 | -3.94%
50 | CC(=O)Oc1ccc(C(=C2CCCCC2)c2ccc(OC(C)=O)cc2)cc1 | -1.05% [at 35.3 µM]
51 | O=C(OCCOCCO)c1ccccc1Nc1cccc(C(F)(F)F)c1 | -6.69% [at 35.3 µM]

Row | Compound | activation
52 | CCOC(=O)[C@@H](C)Oc1ccc(Oc2nc3ccc(Cl)cc3o2)cc1 | -1.04%
53 | CN(C)CCOC1=Cc2ccccc2Sc2ccc(Cl)cc21 | -1.9% [at 35.3 µM]
54 | C/C=C/C=C/CCCCCCCO | -3.97%
55 | CCCCC/C(=C\c1ccccc1)CO | -2.45%
56 | OC(CCCN1CCCCC1)(c1ccccc1)c1ccccc1 | -1.88% [at 35.3 µM]
57 | CC1CC(=O)NN=C1c1ccc(NCC(C)(C)NCC(O)COc2cc(Cl)ccc2C#N)cc1 (stereo not drawn) | 0.726% [at 35.3 µM]
58 | CCOC(=N)CC(=O)OCC | 0.978%
59 | O=C(Nc1ccc([N+](=O)[O-])cc1)Nc1ccc([N+](=O)[O-])cc1 | -1.92% [at 35.3 µM]
60 | NC(=O)N(O)[C@@H]1C=C[C@H](Oc2cccc(Oc3ccc(F)cc3)c2)C1 | 5.9%
61 | CNC(=S)NC | -4.48%
62 | COc1cc2c(N3CCN(C(=O)Nc4ccc(OC(C)C)cc4)CC3)ncnc2cc1OCCCN1CCCCC1 | 0.565% [at 35.3 µM]
63 | CCCC1C(CC)=CC(CC)=CN1c1ccccc1 (stereo not drawn) | -1.45%
64 | Cc1ccc(S)cc1 | -8.33%
65 | CCCCCCCC/C=C\CCCCCCCC(=O)OC(CO)CO | -1.05%
66 | O=C(CCCN1CCC(O)(c2ccc(Br)cc2)CC1)c1ccc(F)cc1 | -2.64% [at 35.3 µM]
67 | CCc1c2c(nc3ccc(OC(=O)N4CCC(N5CCCCC5)CC4)cc13)-c1cc3c(c(=O)n1C2)COC(=O)[C@]3(O)CC | 0.551% [at 35.3 µM]
68 | CC1(C)C2=CCCC(C)(C)[C@]23CC[C@H]1C3 | -2.53%
